# Measured values reported in the supplement of paper PMC10105736.
# A number with no mark means an inactive call.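 Rule for the calls: active = MAPPIT score above the 99th percentile of random reference set scores in the same batch; inactive = at or below it.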
# Tests used:
# Assay in all cases: MAPPIT interaction score (arbitrary units); higher = stronger binary interaction signal, active = hit call of the paper
# CG17598 = settings: MAPPIT configuration: N-N; pair source set: Lit-BM-16
# CG15529 = settings: MAPPIT configuration: N-C; pair source set: screen_4
# CG15576 = settings: MAPPIT configuration: N-N; pair source set: Curagen_low_conf
# CG15728 = settings: MAPPIT configuration: N-C; pair source set: screen_3
# CG17776 = settings: MAPPIT configuration: N-N; pair source set: Lit-BS-16
# CG17991 = settings: MAPPIT configuration: N-C; pair source set: screen_3
# sina = settings: MAPPIT configuration: N-N; pair source set: screen_2
# CG17224 = settings: MAPPIT configuration: N-N; pair source set: Finley_Y2H
# CG16904 = settings: MAPPIT configuration: N-N; pair source set: Curagen_low_conf
# CG2865 = settings: MAPPIT configuration: N-N; pair source set: Curagen_low_conf
# Cul3 = settings: pair source set: Lit-BM-16
# puc = settings: pair source set: Lit-BM-16
# spir = settings: MAPPIT configuration: N-N; pair source set: Curagen_low_conf
# CG1789 = settings: MAPPIT configuration: N-N; pair source set: Finley_Y2H
# Mnt = settings: pair source set: Lit-BM-16
# CG17217 = settings: MAPPIT configuration: N-N; pair source set: Finley_Y2H
# PIG-T = settings: MAPPIT configuration: N-N; pair source set: DPIM
# Prosalpha6T = settings: pair source set: Lit-BM-16
# Prosbeta3 = settings: MAPPIT configuration: N-C; pair source set: Lit-BM-16
# Rpt2 = settings: pair source set: Lit-BM-16
# Rpt4 = settings: pair source set: Lit-BM-16
# CG17770 = settings: pair source set: RRS
# CG17162 = settings: MAPPIT configuration: N-C
# 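Note: HEK293T cells with Epo stimulation, STAT-responsive firefly luciferase reporter, fold induction versus unstimulated cells divided by the larger fold induction of two negative controls lacking either bait or prey.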
binder,measurement,setting,value
Rab2 (protein) MSYAYLFKYIIIGDTGVGKSCLLLQFTDKRFQPVHDLTIGVEFGARMITIDGKQIKLQIWDTAGQEAFRSITRSYYRGAAGALLVYDITRRETFNHLTTWLEDARQHSNSNMVIMLIGNKSDLDSRREVKKEEGEAFAREHGLVFMETSARTAANVEEAFINTAKEIYEKIQEGVFDINNEANGIKIGQQHSPTNPSLPGAGGAAGAANSGCC,MAPPIT interaction score,CG17598,1.18
CG3817 (protein) MALLTEKRVKKTHAPASDSSPEESDSEGSQNSASEAEGNAGWADSIQKVLKTTKPKTQKKTVLARAKKSQAAVRFQKDAANKKPGFDFEIEKADVKEEDEGDNHEDEKPQASALDATLTKQQRKNVPLQLRVKPSFRDMERERTLRKVATRGVVQFFNAVRIQQKDLQQQLEEAGPLDSRQDAVLNNINKRKFLDVLMSGKRAKSTPVDNAVKKEEQETDDDDEDKGSSGKKKSEWSVLREDFMTNKKIKHWDEEDDDEEGHNDEADDSDYDDGEE,MAPPIT interaction score,CG15529,1.02
Yp3 (protein) MMSLRICLLATCLLVAAHASKDASNDRLKPTKWLTATELENVPSLNDITWERLENQPLEQGAKVIEKIYHVGQIKHDLTPSFVPSPSNVPVWIIKSNGQKVECKLNNYVETAKAQPGFGEDEVTIVLTGLPKTSPAQQKAMRRLIQAYVQKYNLQQLQKNAQEQQQQLKSSDYDYTSSEEAADQWKSAKAASGDLIIIDLGSTLTNFKRYAMLDVLNTGAMIGQTLIDLTNKGVPQEIIHLIGQGISAHVAGAAGNKYTAQTGHKLRRITGLDPAKVLSKRPQILGGLSRGDADFVDAIHTSTFAMGTPIRCGDVDFYPNGPSTGVPGSENVIEAVARATRYFAESVRPGSERNFPAVPANSLKQYKEQDGFGKRAYMGLQIDYDLRGDYILEVNAKSPFGQRSPAHKQAAYHGMHHAQN,MAPPIT interaction score,CG15576,0.532
REPTOR-BP (protein) MADMEIQSNKMSITEETQVQTRKECGKRGRKPGRKTSTEKLDMKAKLERSRQSARECRARKKLRYQYLEELVADREKAVVALRTELERLIQWNNQLSESNTPTNNDQLLQELGILKQE,MAPPIT interaction score,CG15728,1.49
same,MAPPIT interaction score,CG17776,-0.21
ben (protein) MSSLPRRIIKETQRLMQEPVPGINAIPDENNARYFHVIVTGPNDSPFEGGVFKLELFLPEDYPMSAPKVRFITKIYHPNIDRLGRICLDVLKDKWSPALQIRTILLSIQALLSAPNPDDPLANDVAELWKVNEAEAIRNAREWTQKYAVED,MAPPIT interaction score,CG17991,0.127
same,MAPPIT interaction score,sina,0.428
Ddc (protein) MSHIPISNTIPTKQTDGNGKANISPDKLDPKVSIDMEAPEFKDFAKTMVDFIAEYLENIRERRVLPEVKPGYLKPLIPDAAPEKPEKWQDVMQDIERVIMPGVTHWHSPKFHAYFPTANSYPAIVADMLSGAIACIGFTWIASPACTELEVVMMDWLGKMLELPAEFLACSGGKGGGVIQGTASESTLVALLGAKAKKLKEVKELHPEWDEHTILGKLVGYCSDQAHSSVERAGLLGGVKLRSVQSENHRMRGAALEKAIEQDVAEGLIPFYAVVTLGTTNSCAFDYLDECGPVGNKHNLWIHVDAAYAGSAFICPEYRHLMKGIESADSFNFNPHKWMLVNFDCSAMWLKDPSWVVNAFNVDPLYLKHDMQGSAPDYRHWQIPLGRRFRALKLWFVLRLYGVENLQAHIRRHCNFAKQFGDLCVADSRFELAAEINMGLVCFRLKGSNERNEALLKRINGRGHIHLVPAKIKDVYFLRMAICSRFTQSEDMEYSWKEVSAAADEMEQEQ,MAPPIT interaction score,CG17224,0.0861
rdx (protein) MFEPYVKIKKKRSVNEIYENENLEQQQHHLQQQQQQPATSDNCCCENGEPQNAPEVATATVAATSVAATSAAATVATGAAASSSSSGNCSRLQQLISTPPVLLRRSSLQQQQHQQQQHHPHTPAATATPPQQQQQQQAAPSVLQQHLGHLNYESGATAAAAATAAAAAATVATSRSGSATLAQHLATPSNILQAAFGSSNLQHILTRSAPSPSSSAISSNNCSSACAGNTHYNGGNSNSGSSSSNSNHHSNSIIASRLFGAASSSSSSSSSSASASSSSVAASSSSSSHHLHSHHSALTNSITNRINQSIRRHLNQQQHHHPLSASSSSASASPSASTSSSSSYQQSSVQQQHYNCAHPAQQQQHHHHHHSSSSSSSSSSSSSHHHHNSSSSSNSNNQQQPQQSPLCLVLLVKCPNSKEFCNAAANFCDKRLPVNECQASQTARVTSNLHASSSTMAVSRVPSPPLPEVNTPVAENWCYTQVKVVKFSYMWTINNFSFCREEMGEVLKSSTFSAGANDKLKWCLRVNPKGLDEESKDYLSLYLLLVSCNKSEVRAKFKFSILNAKREETKAMESQRAYRFVQGKDWGFKKFIRRDFLLDEANGLLPEDKLTIFCEVSVVADSVNISGQSNIVQFKVPECKLSEDLGNLFDNEKFSDVTLSVGGREFQAHKAILAARSDVFAAMFEHEMEERKLNRVAITDVDHEVLKEMLRFIYTGKAPNLEKMADDLLAAADKYALEKLKVMCEEALCVNLSVETAAETLILADLHSADQLKAQTIDFINTHATDVMETSGWQNMITTHSHLIAEAFRALATQQIPPIGPPRKRVKMS,MAPPIT interaction score,CG16904,-0.125
same,MAPPIT interaction score,CG2865,-0.131
same,MAPPIT interaction score,Cul3; MAPPIT configuration: N-C,1.12
same,MAPPIT interaction score,Cul3; MAPPIT configuration: N-N,0.911
same,MAPPIT interaction score,puc; MAPPIT configuration: N-C,0.404
same,MAPPIT interaction score,puc; MAPPIT configuration: N-N,0.467
same,MAPPIT interaction score,spir,0.125
Max (protein) MSMSDDDRDIDIESDEDGDSDTGLGSSRHTNTANFTQAEKRAHHNALERRRRDHIKESFTNLREAVPTLKGEKASRAQILKKTTECIQTMRRKISENQKDIEEIKRQNNIIAKQIQALESSNGDQFSEFLSDEEVGSEEADDEDLDQDFSRRNKKMKTFHA,MAPPIT interaction score,CG1789,0.0947
same,MAPPIT interaction score,Mnt; MAPPIT configuration: N-C,4.14 (active)
same,MAPPIT interaction score,Mnt; MAPPIT configuration: N-N,5.94 (active)
Prosalpha2 (protein) MATERYSFSLTTFSPSGKLVQLEYALAAVSGGAPSVGIIASNGVVIATENKHKSPLYEQHSVHRVEMIYNHIGMVYSGMGPDYRLLVKQARKIAQTYYLTYKEPIPVSQLVQRVATLMQEYTQSGGVRPFGVSLLICGWDNDRPYLYQSDPSGAYFAWKATAMGKNAVNGKTFLEKRYSEDLELDDAVHTAILTLKEGFEGKMTADNIEIGICDQNGFQRLDPASIKDYLASIP,MAPPIT interaction score,CG17217,1.84
same,MAPPIT interaction score,PIG-T,0.383
same,MAPPIT interaction score,Prosalpha6T; MAPPIT configuration: N-C,2.29
same,MAPPIT interaction score,Prosalpha6T; MAPPIT configuration: N-N,-0.206
same,MAPPIT interaction score,Prosbeta3,1.69
same,MAPPIT interaction score,Rpt2; MAPPIT configuration: N-C,-1.15
same,MAPPIT interaction score,Rpt2; MAPPIT configuration: N-N,0.523
same,MAPPIT interaction score,Rpt4; MAPPIT configuration: N-C,0.723
same,MAPPIT interaction score,Rpt4; MAPPIT configuration: N-N,-0.155
Rtf1 (protein) MGKRRTQSLIDSNSSDSDSESETNLESDLMSLAKKRKKPQTAAKSSSRSDSDSDWANNKAGAPSSKKKKRQKPSRDSSSSESNWDDDSQDERQPARQSPAQTQQEHKPPEQASQPAQLSEQEEGEVSDSDSDKSKSNSSSSGSDSSSSSSSSDSEFDDGFDDDLMGDDEDRRRLNGLSEKERETEIYKRIEQREIMRTRWEIERKLKLARRGEKNQEKSKNKGERAKKKKEKREKKARKAREAQAPLPTQASTSTLLDVEPKPSNEVRSASPLSTPALNRDAASTSAAVASIMPDDAASSAGVSDYFDHKERSKERKKNVEANKTDDKRSNAMALLKAKREGKAKREEEEAKRMAEKDRDDDKEELDSVSGCKSAVKLKASEIYSDDSGSSDWDEEEKPAGKRSRSNSSKASSESEDEEKAPQRPVFITTREDLNKLRLSRYKMERFVNLPIFESTVLNCFVRISIGNNGQKPVYRVAEIVGVVETGKIYSLGTTRTNRGLRLKHGTQERVFRLEFISNQEFTENEFNKWNEVCQQSHVQMPTIDLIAIKQNDIKKALNYEFKDEDVDKIVEEKNRFRNRPTNYAMKKTCLMKERDAAMLRGDYDIAQDLGQQIDELENRASELDKRRSHTLNLISYINDRNRKKNVEDAEKAILEEARANKGLKISDPFTRRITQPRMGFKGAKKDEDDMQLAPLPPPPPGKKRPNEAGTSSASVRSTDSKDYSLYSLHDFDIDLDVPLPVNTNSVPKPASKPAETVSKRSLNLEDYKKKRGLI,MAPPIT interaction score,CG17770; MAPPIT configuration: N-C,0.216
same,MAPPIT interaction score,CG17770; MAPPIT configuration: N-N,-0.281
TrxT (protein) MVYPVRNKDDLDQQLILAEDKLVVIDFYADWCGPCKIIAPKLDELAHEYSDRVVVLKVNVDENEDITVEYNVNSMPTFVFIKGGNVLELFVGCNSDKLAKLMEKHAGVYTDEAADVKAVHIDGECIVDLTAESSESDNDNNNVNEVSAHDENAVLEH,MAPPIT interaction score,CG17162; pair source set: screen_4,1.51
p38c (protein) MPEFVRVAINESLWEFPDIYEFVRFLGGGSFGQVAKVRLRGTENYFAMKRLMRPFEREEDAKGTYREIRLLKHMNHRNVISLLNVFHPPAHNMMEFQQVYLVTHLMDADLHRYSRSKRMSDQEIRIILYQILRGLKYIHSAGVVHRDLKPCNIAVNGNSEVRILDFGLSRMCADKMTDHVGTMWYLAPEIIFLRGQYTKAIDVWSVGCILAELITDRVLFRGENYVSQIRCLINIMGTPTREFITGISMERSRNYLEGYPLRQRCDFHHLFMGYDVQAIDLMEKMLEMVPEKRITAAEAMLHPYLRDLIEPHHHAEDTAPVYDQNFENMVLPVKCWKELVSHEIRNFRPDQLDLHF,MAPPIT interaction score,CG17162; pair source set: screen_3,0.769
Nedd8 (protein) MLIKVKTLTGKEIEIDIEPTDKVDRIKERVEEKEGIPPQQQRLIFSGKQMNDDKTAADYKVQGGSVLHLVLALRGGDSILTPCV,MAPPIT interaction score,CG15576,1.7
B-H1 (protein) MKDSMSILTQTPSEPNAAHPQLHHHLSTLQQQHHQHHLHYGLQPPAVAHSIHSTTTMSSGGSTTTASGIGKPNRSRFMINDILAGSAAAAFYKQQQHHQQLHHHNNNNNSGSSGGSSPAHSNNNNNINGDNCEASNVAGVGVLPSALHHPQPHPPTHPHTHPHALMHPHGKLGHFPPTAGGNGLNVAQYAAAMQQHYAAAAAAAAARNNAAAAAAAAAAAAAAGVAAPPVDGGVDGGVGLAPPAGGDLDDSSDYHEENEDCDSGNMDDHSVCSNGGKDDDGNSVKSGSTSDMSGLSKKQRKARTAFTDHQLQTLEKSFERQKYLSVQERQELAHKLDLSDCQVKTWYQNRRTKWKRQTAVGLELLAEAGNFAAFQRLYGGSPYLGAWPYAAAAGAAHGATPHTNIDIYYRQAAAAAAMQKPLPYNLYAGVPSVGVGVGVGVGPAPFSHLSASSSLSSLSSYYQSAAAAASAANPGGPHPVAPPPSVGGGSPPSGLVKPIPAHSASASPPPRPPSTPSPTLNPGSPPGRSVDSCSQSDDEDQIQV,MAPPIT interaction score,CG17162; pair source set: screen_4,4.06 (active)
